Measured values reported in PubChem BioAssay (Tox21).
Results filed as inconclusive are left out. Active and inactive are the calls of the source. Unless noted, calls follow the shape of the dose curve; as a rule, active = well fitted curve in the direction sought with a large enough effect in the repeat runs; inconclusive = weak or mixed curves; inactive = no such curve, though single readings can be large; an effect the other way counts as inactive or inconclusive.

Tests used:
[1] = qHTS assay to identify small molecule antagonists of the retinoic acid receptor (RAR) signaling pathway (AID 1159552; also: nearly all actives have a fitted effect of over 50% in size)
Method in brief: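 RARE-luc C3RL4 cells; cpds + 1 uM (final) retinol, 6 hr, 37 C/5% CO2; luciferase reagent, 30 min RT, luminescence readout. Inhibitors of retinol-driven signal scored.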

[2] = qHTS assay to identify small molecule agonists of the retinoic acid receptor (RAR) signaling pathway (AID 1159553)
Method in brief: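 RARE-luc C3RL4 cells; overnight attachment 37 C/5% CO2; compound (DMSO) 6 hr; luciferase reagent, 30 min RT; luminescence read-out.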

[3] = qHTS assay to identify small molecule antagonists of the estrogen related receptor (ERR) signaling pathway from Tox21 library - cell viability counter screen (AID 1224834); also: nearly all actives have a fitted effect of over 30% in size
Method in brief: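 Multiplexed viability counter screen in ERR cells: 17.5 h compound exposure at 37 C, CellTiter-Fluor added, 30 min at 37 C/5% CO2, fluorescence read.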

[4] = target: Luciferin 4-monooxygenase (Photinus pyralis) (UniProt P08659); assay: qHTS assay to identify small molecule inhibitors of firefly luciferase (AID 1224835); also: nearly all actives have a fitted effect of over 25% in size
Method in brief: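 Quantitative HTS format; KM concentrations of both substrates. Purified P. pyralis FLuc activity quantified from luminescence images.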

[5] = qHTS assay to identify small molecule agonists of the constitutive androstane receptor (CAR) signaling pathway - cell viability counter screen (AID 1224836); also: nearly all actives have a fitted effect of over 45% in size
Method in brief: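 HepG2 cells stably carrying hCAR and a CYP2B6-2.2kb reporter were plated 4 h, then given compounds at 15 concentrations plus PK11195 (final 0.75 uM). After 23 h at 37 C, viability was read by CellTiter-Fluor fluorescence.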

[6] = qHTS assay to identify small molecule antagonists of the constitutive androstane receptor (CAR) signaling pathway - cell viability counter screen (AID 1224837); also: nearly all actives have a fitted effect of over 45% in size
Method in brief: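 Read-out: CellTiter-Fluor fluorescence after 23 hr at 37 C/5% CO2. Cells: HepG2 double-stable for hCAR and CYP2B6-2.2kb. Compounds tested at 15 concentrations in the presence of CITCO, final concentration 50 nM.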

[7] = target: Nuclear receptor subfamily 1 group I member 3 (Homo sapiens) (UniProt Q14994); assay: qHTS assay to identify small molecule antagonists of the constitutive androstane receptor (CAR) signaling pathway (AID 1224838); also: nearly all actives have a fitted effect of over 40% in size
Method in brief: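 Read-out: ONE-Glo luciferase luminescence after 30 min at room temperature. HepG2-CYP2B6-hCAR double-stable cells, compounds in 15-point titration plus 50 nM CITCO final, 24 h at 37 C/5% CO2.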

[8] = target: Nuclear receptor subfamily 1 group I member 3 (Homo sapiens) (UniProt Q14994); assay: qHTS assay to identify small molecule agonists of the constitutive androstane receptor (CAR) signaling pathway (AID 1224839);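 also: HepG2 cells stably carrying human CAR and a CYP2B6 luciferase reporter; nearly all actives have a fitted effect of over 15% in size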
Method in brief: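 HepG2 cells stably expressing hCAR and a CYP2B6-2.2kb luciferase reporter were treated with compounds at 15 concentrations plus 0.75 uM PK11195 (final) for 24 h at 37 C; luminescence was read after ONE-Glo addition.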

[9] = qHTS assay to identify small molecule antagonists of the estrogen related receptor signaling pathway with the pleiotropic PPARgamma coactivator (PGC) from Tox21 10K library - cell viability counter screen (AID 1224840; active = well fitted cell-killing curve with a large enough effect in the repeat runs, not every such curve was filed as active; also: nearly all actives have a fitted effect of over 40% in size)
Method in brief: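 Fluorescence read-out of CellTiter-Fluor viability reagent, added after cells had been exposed to compound in DMSO for 17.5 h at 37 C; 30 min development at 37 C/5% CO2. Cells: PGC/ERR line, 2,000/well.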

[10] = target: Thyrotropin receptor (Homo sapiens) (UniProt P16473); assay: qHTS assay to identify small molecule agonists of the thyroid stimulating hormone receptor (TSHR) signaling pathway (AID 1224843; calls by dose curve; also: nearly all actives have a fitted effect of over 45% in size)
Method in brief: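 Compounds are titrated over 15 concentrations, in triplicate, onto TSHR-HEK293 cells seeded at 800/well. Plates sit 30 min at room temperature before cAMP-d2 and anti-cAMP cryptate are added; signal is read after a further hour.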

[11] = qHTS assay to identify small molecule agonists of the hypoxia (HIF-1) signaling pathway - cell viability counter screen (AID 1224844; calls by dose curve; also: nearly all actives have a fitted effect of over 50% in size)
Method in brief: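 CellTiter-Glo luminescence read-out, 30 min RT, taken in the same wells as the beta-lactamase HRE reporter assay; HRE-bla ME-180 cells, 0.5% dialyzed FBS, 17 hr compound treatment at 37C, 5% CO2.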

[12] = qHTS assay to identify small molecule agonists of H2AX (AID 1224845; active = well fitted activation curve with a large enough effect in the signal ratio in the repeat runs, not every such curve was filed as active; the % refers to the signal ratio)
Method in brief: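 Wild-type CHO-K1 cells plated overnight, then exposed 3 hr at 37C to compounds at 15 concentrations (0.76% DMSO). Lysed, then HTRF anti-pH2AX(S139)-cryptate/anti-H2AX-d2 detection after 24 hr at room temperature; emissions 665 and 620 nm.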

[13] = qHTS assay to identify small molecule agonists of the hypoxia (HIF-1) signaling pathway (AID 1224846; active = well fitted activation curve with a large enough effect in the signal ratio in the repeat runs, not every such curve was filed as active; the % refers to the signal ratio)
Method in brief: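 Beta-lactamase FRET read-out (CCF4-AM substrate) from ME-180 cells carrying an HRE-driven bla reporter, after 17 hrs compound exposure at 37C/5% CO2. Cells were seeded at 2,000 per well in 0.5% dialyzed FBS medium and preincubated 5 hrs.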

[14] = qHTS assay to identify small molecule agonists of H2AX - cell viability counter screen (AID 1224847; calls by dose curve; also: top concentration of the series differs between compounds; nearly all actives have a fitted effect of over 30% in size)
Method in brief: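 Wild-type CHO-K1 cells (10% FBS medium) were plated overnight at 37C, exposed to compounds at 15 concentrations for 3 hr at 37C (0.76% DMSO final), and viability was read as CellTiter-Glo luminescence after 30 min at room temperature.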

[15] = qHTS RealTime-Glo MT Cell Viability Assay in HepG2 cells - 24 hour (AID 1224867); also: nearly all actives have a fitted effect of over 50% in size
Method in brief: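 Cells + NanoLuc/prosubstrate dispensed (600 cells/well) → 5 h at 37 C/5% CO2 → compounds in DMSO transferred → 40 h incubation at 37 C, luminescence read at 0, 8, 16, 24, 32, 40 h.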

[16] = qHTS assay to identify small molecule antagonists of the estrogen related receptor signaling pathway with the pleiotropic PPARgamma coactivator (PGC) from Tox21 10K library (AID 1224841; call rule not given here; also: actives are mostly falling curves and most rising ones were filed inactive; nearly all actives have a fitted effect of over 50% in size)
Method in brief: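 Luminescence read-out (One-Glo luciferase reagent, 30 min at room temperature) from PGC/ERR cells exposed to DMSO-dissolved test compounds for 18 h at 37 C; cells, 2,000 per well, had been preincubated 6 h before compound transfer.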

[17] = qHTS assay to identify small molecule agonists of the estrogen related receptor signaling pathway with the pleiotropic PPARgamma coactivator (PGC) from Tox21 10K library (AID 1224842); also: nearly all actives have a fitted effect of over 15% in size
Method in brief: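 PGC/ERR reporter cells (NTP line) were seeded 2,000 per well, rested 6 h at 37 C/5% CO2, then pin-dosed with compounds in DMSO for 18 h at 37 C; luciferase read by One-Glo luminescence after 30 min at room temperature.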

[18] = qHTS assay to identify small molecule antagonists of the estrogen related receptor (ERR) signaling pathway from Tox21 library (AID 1224848); also: nearly all actives have a fitted effect of over 50% in size
Method in brief: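 First, 2,000 ERR cells per well were plated and held 6 h at 37 C/5% CO2. Next, compounds in DMSO were pinned in and left 18 h at 37 C. Finally, ONE-Glo was added and luminescence read after 30 min at room temperature.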

[19] = qHTS assay to identify small molecule agonists of the estrogen related receptor (ERR) signaling pathway from Tox21 library (AID 1224849; calls by dose curve; also: nearly all actives have a fitted effect of over 15% in size); details: ERR reporter cell line, ONE-Glo luciferase, 18 h; at 92.4 µM (top of the series) unless noted
Method in brief: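 Luminescence readout (ONE-Glo, 30 min RT) after 18 h compound exposure at 37 C of NTP-supplied ERR reporter cells; cells were plated 6 h before compound addition by pin tool.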
% is scaled to controls: 0 for no effect and ±100 for the full control effect.

Chain of Thyrotropin receptor (Homo sapiens) (P16473 whole entry, looked up): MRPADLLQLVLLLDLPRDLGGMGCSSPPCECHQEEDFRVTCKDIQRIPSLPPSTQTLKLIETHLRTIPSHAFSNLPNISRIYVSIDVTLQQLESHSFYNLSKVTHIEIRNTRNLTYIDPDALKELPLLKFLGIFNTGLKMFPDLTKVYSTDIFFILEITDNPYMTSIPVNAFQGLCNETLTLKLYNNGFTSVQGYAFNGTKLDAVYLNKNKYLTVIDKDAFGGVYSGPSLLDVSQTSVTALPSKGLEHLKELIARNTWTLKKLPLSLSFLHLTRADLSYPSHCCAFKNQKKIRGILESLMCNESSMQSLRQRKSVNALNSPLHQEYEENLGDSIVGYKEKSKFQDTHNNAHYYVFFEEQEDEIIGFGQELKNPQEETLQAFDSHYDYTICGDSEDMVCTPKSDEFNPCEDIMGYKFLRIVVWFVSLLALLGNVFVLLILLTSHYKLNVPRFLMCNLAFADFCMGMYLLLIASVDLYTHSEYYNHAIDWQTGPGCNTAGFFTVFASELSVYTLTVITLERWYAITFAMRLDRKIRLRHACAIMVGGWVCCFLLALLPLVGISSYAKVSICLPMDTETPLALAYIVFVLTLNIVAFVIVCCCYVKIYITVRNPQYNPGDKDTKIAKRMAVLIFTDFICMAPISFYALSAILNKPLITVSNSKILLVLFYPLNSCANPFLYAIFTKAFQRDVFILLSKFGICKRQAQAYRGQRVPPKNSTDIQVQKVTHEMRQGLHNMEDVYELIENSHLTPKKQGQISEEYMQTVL
Chain of Luciferin 4-monooxygenase (Photinus pyralis) (P08659 whole entry, looked up): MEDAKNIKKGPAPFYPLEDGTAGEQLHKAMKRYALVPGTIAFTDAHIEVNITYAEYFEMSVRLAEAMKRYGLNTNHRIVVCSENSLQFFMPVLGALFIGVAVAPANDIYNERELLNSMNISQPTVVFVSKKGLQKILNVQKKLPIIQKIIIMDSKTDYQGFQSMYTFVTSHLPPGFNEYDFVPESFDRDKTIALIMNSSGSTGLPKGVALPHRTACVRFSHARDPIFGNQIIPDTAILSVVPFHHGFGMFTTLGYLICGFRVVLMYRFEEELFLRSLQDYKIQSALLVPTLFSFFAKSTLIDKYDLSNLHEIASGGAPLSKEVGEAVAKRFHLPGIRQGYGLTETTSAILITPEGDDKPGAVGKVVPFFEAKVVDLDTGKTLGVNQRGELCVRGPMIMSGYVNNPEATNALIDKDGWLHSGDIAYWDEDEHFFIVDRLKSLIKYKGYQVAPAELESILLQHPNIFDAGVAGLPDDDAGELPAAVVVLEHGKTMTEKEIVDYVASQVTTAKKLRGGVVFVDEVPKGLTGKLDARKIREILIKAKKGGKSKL
Chain of Nuclear receptor subfamily 1 group I member 3 (Homo sapiens) (Q14994 whole entry, looked up): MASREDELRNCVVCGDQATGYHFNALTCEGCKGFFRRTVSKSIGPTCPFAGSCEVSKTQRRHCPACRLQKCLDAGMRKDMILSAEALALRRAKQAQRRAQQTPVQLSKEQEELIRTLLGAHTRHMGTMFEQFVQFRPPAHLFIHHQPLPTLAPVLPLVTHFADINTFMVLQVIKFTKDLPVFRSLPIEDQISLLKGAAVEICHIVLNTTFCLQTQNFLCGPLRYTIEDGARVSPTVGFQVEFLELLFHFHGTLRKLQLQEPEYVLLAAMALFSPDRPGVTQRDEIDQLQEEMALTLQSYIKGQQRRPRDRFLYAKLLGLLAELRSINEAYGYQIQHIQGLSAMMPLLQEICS

CCCCCCCCCCCCCC(=O)OCC
inactive: outcome [1] | Potency [2] | outcome [3] | Potency [4] | outcome [5] | outcome [6] | outcome [7] | Potency [8] | outcome [9] | Potency [10] | outcome [11] | outcome [12] | outcome [13] | outcome [14] | outcome [15]

COc1cnc(NS(=O)(=O)c2ccc(N)cc2)nc1
inactive: outcome [1] | Potency [2] | outcome [3] | Potency [4] | outcome [5] | outcome [6] | Potency [8] | outcome [9] | Potency [16] | Potency [17] | Potency [10] | outcome [11] | outcome [12] | outcome [13] | outcome [14] | outcome [18] | activity change, positive = activation [19] 4.16% [at 42.5 µM] | outcome [15]

Cc1ccc2cccnc2c1
inactive: Potency [2] | outcome [3] | Potency [4] | outcome [5] | outcome [6] | outcome [7] | Potency [8] | outcome [9] | outcome [12] | outcome [14] | outcome [15]

O=S(=O)(O)c1cc(I)c(O)c2ncccc12
inactive: Potency [2] | outcome [3] | Potency [4] | outcome [5] | outcome [6] | outcome [9] | Potency [16] | Potency [17] | Potency [10] | outcome [11] | outcome [13] | outcome [14] | outcome [18] | activity change, positive = activation [19] 2.69% [at 42.5 µM] | outcome [15]

O=C(O)CCCCCCCCCC(=O)O
inactive: outcome [1] | Potency [2] | outcome [3] | Potency [4] | outcome [5] | outcome [9] | Potency [16] | Potency [17] | Potency [10] | outcome [11] | outcome [12] | outcome [13] | outcome [14] | outcome [18] | activity change, positive = activation [19] 3.45% | outcome [15]

Cc1ccc(N)nc1
inactive: outcome [1] | Potency [2] | outcome [3] | Potency [4] | outcome [5] | outcome [6] | outcome [9] | Potency [16] | Potency [17] | Potency [10] | outcome [11] | outcome [12] | outcome [13] | outcome [14] | outcome [18] | activity change, positive = activation [19] 3.66% | outcome [15]

O=C[C@@H](O)[C@H](O)[C@H](O)CO
inactive: Potency [2] | outcome [3] | Potency [4] | outcome [5] | outcome [6] | outcome [7] | Potency [8] | outcome [9] | Potency [10] | outcome [11] | outcome [12] | outcome [13] | outcome [14] | outcome [15]

O=C(O)/C=C(\CC(=O)O)C(=O)O
inactive: outcome [1] | Potency [2] | outcome [3] | Potency [4] | outcome [5] | outcome [7] | Potency [8] | outcome [9] | Potency [10] | outcome [11] | outcome [12] | outcome [14] | outcome [15]

COc1cc(OC)cc(OC)c1
inactive: outcome [1] | Potency [2] | outcome [3] | Potency [4] | outcome [5] | outcome [6] | outcome [7] | Potency [8] | outcome [9] | outcome [11] | outcome [12] | outcome [13] | outcome [14] | outcome [15]

O=C(O)P(=O)(O)O
inactive: outcome [1] | Potency [2] | outcome [3] | Potency [4] | outcome [5] | outcome [6] | outcome [7] | Potency [8] | outcome [9] | Potency [10] | outcome [11] | outcome [12] | outcome [15]
